Hits are enriched below; roughly 17% of the tested compounds scored in any of these assays.
TGFb SMAD3 inh – qHTS for Inhibitors of TGF-b; HepG2 CAGA-GFP TGF-b/SMAD3 reporter, GFP fluorescence, 18 h; TGF-beta stimulated, 500 pg/mL final; hit rate 1.2% among 410,000; Potency, µM (titrated, usually from 46.1 µM), hits mostly inhibitors; AID 588855, 2011; note: nearly all actives have a fitted effect of over 65% in size
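HEPG2 CAGA-GFP cells (1000/well, DMEM with 1% FBS) were pre-incubated 2 h at 37 degrees C, given compound by pin tool, then stimulated with TGF-beta at 500 pg/mL final for 18 h before per-cell GFP fluorescence imaging.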
HT1080 IDH1KD tx – qHTS for induction of synthetic lethality in tumor cells producing 2HG: qHTS for the HT-1080-IDH1KD cell line; Potency, µM (series often up to 46.1 µM), usual class: cytotoxic; AID 686971, 2013; HT-1080 IDH1 knockdown viability, ATP luminescence, 48 h; hit rate 2% among 360,000
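In this qHTS, HT-1080 cells depleted of IDH1 are exposed for 48 h at 37 °C to compound titrations. Toxicity is scored from CellTiter-Glo luminescence, with DMSO as full viability and medium alone as none.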
HepG2 viability – qHTS for Inhibitors of TGF-b: Cytotox Counterscreen | HepG2 CAGA-GFP viability, ATP luminescence, 18 h | Potency, µM (top dose mostly 46.1 µM), hits mostly cytotoxic | hit rate 0.76% among 410,000
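HepG2 CAGA-GFP cells (1000/well, DMEM with 1% FBS) received compound, then TGF-beta at 500 pg/mL final, and were incubated 18 hours at 37 degrees C. Viability was read by CellTiter-Glo luminescence. Media-only wells were set as complete cell-killing and DMSO as no toxicity.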
DT40 TDP1 CPT – qHTS for Inhibitors of human tyrosyl-DNA phosphodiesterase 1 (TDP1): qHTS in cells in presence of CPT. chicken DT40 Tdp1-/-;hTDP1 cells + 20 nM CPT, ATP luminescence, 48 h. Potency, µM (top dose mostly 46.2 µM), hits mostly inhibitors. hit rate 12% among 420,000. AID 686979, 2013; note: nearly all actives have a fitted effect of over 55% in size
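Cell growth measured by CellTiter-Glo luminescence after a minimum 48 h, 37 C compound exposure with 20 nM CPT in Tdp1-knockout DT40 cells stably expressing hTDP1, seeded 400/well; qHTS titration format.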
DT40 TDP1 no CPT – qHTS for Inhibitors of human tyrosyl-DNA phosphodiesterase 1 (TDP1): qHTS in cells in absence of CPT; DT40 Tdp1-/- hTDP1 cells, no CPT, ATP luminescence, 48 h; Potency, µM (series often up to 46.2 µM), hits mostly inhibitors; hit rate 15% among 420,000; AID 686978, 2013; note: nearly all actives have a fitted effect of over 55% in size
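Readout: luminescence from CellTiter-Glo after 30 min in the dark at RT. Cells: DT40 Tdp1-/- with stable hTDP1, 400/well. Exposure: compounds alone, ≥48 hr, 37 °C.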
HT1080NT lethal – qHTS for induction of synthetic lethality in tumor cells producing 2HG: qHTS for the HT-1080-NT fibrosarcoma cell line; HT-1080-NT fibrosarcoma viability, CellTiter-Glo ATP luminescence, 48 h; Potency, µM (doses to about 46.1 µM), hits mostly cytotoxic; hit rate 1.6% among 360,000; AID 686970, 2013;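 note: NT is the 2HG producing partner of a matched IDH1 knockdown line; nearly all actives have a fitted effect of over 55% in size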
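HT-1080-NT; 750 cells/well; 5% FBS RPMI; 48 h compound, 37 degrees C; CellTiter-Glo luminescence; curve fitting and curve-class assignment.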
Numbers stand for hits; 0 = inactive; ? = inconclusive; - = no result given; [ ] = remark or other dose. Calls come from the whole dose curve; as a rule, active = well fitted curve in the direction sought with a large enough effect; inconclusive = small, poorly fitted or top-dose-only effect, or another doubt; inactive = no such curve, though single readings can be large; an effect the other way counts as inactive or inconclusive.

SMILES | TGFb SMAD3 inh | HT1080 IDH1KD tx | HepG2 viability | DT40 TDP1 CPT | DT40 TDP1 no CPT | HT1080NT lethal
Cc1ccc(C(=O)Nc2ccccc2N2CCCCC2)cc1 | 0 | 0 | 0 | 0 | ? | 0
Cc1cccc(NC(=O)CSc2nc3ccc(N4C(=O)c5ccccc5C4=O)cc3s2)c1C | 0 | 0 | 0 | ? | 0 | 0
O=C(NC1CCN(Cc2ccccc2)CC1)c1cc(S(=O)(=O)Nc2ccc(F)cc2)ccc1Cl | 0 | 0 | 0 | 23µM | 15µM | 0
COc1ccc(S(=O)(=O)NC(=O)C2(C)CCN2C(=O)Cc2ccccc2Cl)cc1 (configuration not stated) | 0 | ? | 0 | 0 | 0 | ?
O=C(CSc1nc2ccccc2o1)N1c2ccccc2Sc2ccc(C(F)(F)F)cc21 | 0 | 0 | 0 | ? | 20.6µM | 0
CCOC(=O)[C@H]1[C@H]2COc3ccc(Cl)cc3[C@@H]2N2C(=O)CN(C)C(=O)[C@@]12C | 0 | 0 | 0 | 0 | 0 | 0
CCOC(=O)c1noc2ncn(CC(=O)Nc3ccccc3OC)c(=O)c12 | 0 | - | 0 | - | - | -
O=C(CCC1CCCN(C(=O)CCCc2ccccc2)C1)N1CCN(c2ccccn2)CC1 (configuration not stated) | ? | 0 | 0 | 20.6µM | ? | 0
COc1ccc(S(=O)(=O)Nc2cccc3c2O[C@H](CN(C)S(=O)(=O)c2ccc(F)cc2)[C@H](C)CN([C@H](C)CO)C3=O)cc1 | ? | 0 | 0 | ? | ? | ?
O=C(C[n+]1ccncc1)c1cccc2ccccc12 | 0 | - | 0 | ? | ? | -
N#C/C(=C(/O)c1ccccc1F)c1nc2cc(C(F)(F)F)ccc2s1 | ? | 0 | 0 | ? | ? | 0
Cc1ccc(C(=O)Oc2ccc(Cl)c3cccnc23)cc1[N+](=O)[O-] | 11µM | 0 | 0 | ? | 21µM | 0
CN(Cc1ccccc1)S(=O)(=O)c1ccc(-c2cnc(C3CC3)o2)cc1 | ? | - | 0 | ? | ? | -
NC(=O)NC(=O)c1nccnc1C(=O)O | 0 | 0 | 0 | 0 | 0 | 0
O=C(Nc1ccc(N2CCN(C(=O)c3ccco3)CC2)cc1)c1ccccc1 | 0 | 0 | 0 | 0 | 0 | 0
Cc1ccccc1CN1CCN(C2CCC2)CC1CCO (configuration not stated) | 0 | 0 | 0 | 0 | 0 | 0
CC(Oc1ccc(C#N)cc1)C(=O)NC1CCCC1 (configuration not stated) | 0 | 0 | 0 | 0 | 0 | 0
Cc1ccc(CN(C)C(=O)c2cccc(S(=O)(=O)N3CCN(Cc4ccccc4)CC3)c2)o1 | 0 | 0 | 0 | ? | ? | 0
CCN(C(=O)CSc1n[nH]c(-c2ccc(OC)cc2)n1)c1c(N)n(Cc2ccccc2)c(=O)[nH]c1=O | 0 | 0 | 0 | 0 | 0 | 0
O=C1C2C3c4ccccc4C(c4ccccc43)C2C(=O)N1Cc1cccnc1 (configuration not stated) | 0 | 0 | 0 | ? | 18.4µM | 0
CN(C)S(=O)(=O)c1ccc(C(=O)Nc2ccc(-n3nncc3-c3ccccc3)cc2)cc1 | 0 | - | 0 | 21µM | 15µM | -
CC[C@@H]1C/C=C\Cc2ccccc2[C@H](C(=O)C[C@H](O)CC(C)=O)OC1=O | 0 | 0 | 0 | 0 | 0 | 0
CCCCCCN1CCN(C2CN(Cc3cn(Cc4ccc(Cl)cc4)nn3)S(=O)(=O)C2)CC1 (configuration not stated) | - | ? | - | 23µM | 16µM | ?
Cc1cc(C)cc(NC(=O)C2CCN(S(=O)(=O)c3cccc(-c4noc(C)n4)c3)CC2)c1 | ? | - | 0 | 16µM | 21µM | -
CCOC(=O)C1=C(C)NC(C)=C(C(=O)OCC)C1c1ccc(Br)o1 | ? | 0 | 0 | 9.2µM | 23µM | 0
SMILES | TGFb SMAD3 inh | HT1080 IDH1KD tx | HepG2 viability | DT40 TDP1 CPT | DT40 TDP1 no CPT | HT1080NT lethal
Cc1cccc(C(=O)N2CCCC(N3CCN(c4ccc(F)cc4)CC3)C2)n1 (configuration not stated) | 0 | 0 | 0 | 0 | 0 | 0
CS(=O)(=O)c1cccc(-c2nnc(NC(=O)c3ccc4ncsc4c3)o2)c1 | 0 | 0 | 0 | 0 | 0 | 0
CCn1nc(NC(=O)c2ccncc2)c2cc3cccc(C)c3nc21 | 0 | 0 | 0 | 0 | 0 | 0
COc1ccc(CSc2nc3ccncc3n2Cc2nc(-c3ccc(OC)c(OC)c3)oc2C)cc1 | ? | - | 0 | 25.9µM | ? | -
Cc1cccc(NC(=O)CNC(=O)COc2ccc(C(=O)c3ccc(F)cc3)cc2)c1C | 0 | 0 | 0 | 18µM | 10µM | 0
COc1ccc(C2=Nc3ccccc3N(C(=O)Cc3cc(OC)cc(OC)c3)C2C(=O)NC(C)(C)C)cc1 (configuration not stated) | - | 0 | - | 18µM | 0 | 0
O=C(Nc1cccc(S(=O)(=O)N2CCOCC2)c1)c1cc([N+](=O)[O-])ccc1N1CCOCC1 | 0 | 0 | 0 | 0 | 0 | 0
O=C(c1cccc([N+](=O)[O-])c1)N1CCN(CCc2ccncc2)CC1 | 0 | - | 0 | 0 | 0 | -
O=C(N/N=C/c1ccccc1F)NC12CC3CC(CC(C3)C1)C2 | 0 | 0 | 0 | ? | 0 | 0
O=C(CSc1ncnc2scc(-c3ccc(F)cc3)c12)c1ccc2c(c1)OCCO2 | 0 | 0 | 0 | 21µM | 18µM | 0
Cc1cc(Cl)ccc1OCC(=O)N(Cc1ccco1)Cc1ccccc1F | 0 | - | 0 | ? | 16µM | -
COc1cccc(CNS(=O)(=O)c2ccc3c(c2)C(C)(C)C(=O)N3C)c1 | 0 | 0 | 0 | 0 | 0 | 0
CC1=C(CCN2CCN(C3CCCC3)C(CCO)C2)C(C)(C)CCC1 (configuration not stated) | 0 | 0 | 0 | 21µM | ? | 0
COc1ccccc1C(CC(=O)Nc1nccs1)c1ccco1 (configuration not stated) | 0 | 0 | 0 | ? | 15µM | 0
O=C1C=C(c2ccc(F)nc2)C[C@@H](c2ccc3c(c2)OCO3)C1 | 0 | 0 | 0 | 0 | ? | 0
Cc1sc2ncnc(N3CCC(C(=O)NNC(=O)COc4ccc(Br)cc4)CC3)c2c1C | 0 | 0 | 0 | ? | 23µM | 0
CC(C)(C)C(=O)[C@@H]1[C@@H]2C(=O)N(C3CCCCC3)C(=O)[C@@H]2[C@H]2c3ccccc3C=CN12 | ? | 0 | 0 | 23µM | ? | 0
O=C(NC(=S)Nc1ccccc1N1CCCCC1)c1ccccc1 | ? | 0 | 0 | ? | 26µM | 0
CSc1nc(N)nc(SCC(=O)CC(=O)OC(C)C)c1C#N | 0 | 0 | 0 | 0 | 0 | 0
Cc1cccc(OCc2nnc(SCC(=O)N3CCCC3)o2)c1 | 0 | 0 | 0 | 0 | 0 | 0
O=C1N=C(N2CCCCC2)SC1=C1CCCC1 | 0 | 0 | 0 | 0 | 0 | 0
CCN(CC)S(=O)(=O)c1ccc(C)c(NC(=O)CSc2nc3ccccc3[nH]2)c1 | 0 | 0 | 0 | ? | 23µM | 0
COc1cccc2c1C(=O)c1c(O)c3c(c(O)c1C2=O)C[C@@](O)(C(C)=O)C[C@@H]3O[C@H]1C[C@H](N)[C@H](O)[C@H](C)O1 | ? | 0.15µM | 0 | 0.021µM | 0.0058µM | 0.073µM

High-throughput results as filed in PubChem BioAssay.
